These results are taken from PubChem BioAssay.

The structures appear in SMILES notation. Calls of active or inactive are those of the source.

Test [1] in a line: optical density shifts of acrAB sulA E. coli – strain DRC41, OD650, 48 h, E. coli filamentation inducer project, primary screen (AID 1152).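 Also: E. coli MC1000 strain DRC41 lacking acrAB efflux pump and sulA.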 The conditions noted are these: higher = more signal, called active from +8 up or from −8 down.
Test [2] can be described thus: probe aLefty1 binding on compound microarray – biochemical, small-molecule microarray, 635/667 nm fluorescence, primary screen (AID 1153).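 Also: score merges spot fluorescence with signal-to-noise ratio from the scanned slide images.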 The following applies: higher = more signal.
Test [3] in a line: plasmodial surface anion channel blockers, osmotic lysis – cell-based, P. falciparum Indochina, OD700, 1 h, primary screen (AID 1154). The conditions noted are these: P. falciparum Indochina infected RBC osmotic lysis, higher = more signal, called active from +8 up or from −8 down.
Test [4] is described as follows: plasmodial surface anion channel blockers, osmotic lysis – cell-based, P. falciparum Indochina, OD700, 2 h, primary screen (AID 1155).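 Also: lysis reports solute entry through the parasite surface anion channel PSAC.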 The conditions noted are these: P. falciparum Indochina infected erythrocytes, higher = more signal, called active from +8 up or from −8 down.
The nature of test [5]: changes in parasitized red cell lysis, either direction – P. falciparum Indochina, OD700, 3 h, PSAC antagonist project, primary screen (AID 1156). The following applies: P. falciparum-infected erythrocytes, osmotic lysis, higher = more signal, called active from +8 up or from −8 down.
The nature of test [6]: plasmodial surface anion channel blockers, osmotic lysis – cell-based, P. falciparum Indochina, OD700, 18 h, primary screen (AID 1157). The following applies: P. falciparum Indochina infected erythrocytes, osmotic lysis OD700, 18 h; higher = more signal, called active from +8 up or from −8 down.
The nature of test [7]: S6 kinase pathway phospho-S6 level changes – cell-based, A549, cytoblot, luminescence, serum-stimulated, primary screen (AID 1158).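 Also: serum-stimulated A549 lung adenocarcinoma cells; signal is phosphorylated S6 detected by cytoblot immunostaining with HRP secondary.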 The conditions noted are these: 5 h, higher = more signal.
Test [8] deals with NADPH oxidase 2 (Homo sapiens) (UniProt P04839). The test can be described thus: compounds shifting NOX2 Amplex Red fluorescence – cell-based, HEK293-NOX2, PMA-stimulated, NOX inhibitor project, primary screen (AID 1159). Also: test concentration not given here. The following applies: 45 min, higher = more signal, called active from +8 up or from −8 down.
The target in test [9] is NADPH oxidase 4 (Homo sapiens) (UniProt Q9NPH5). In words: compounds shifting NOX4 Amplex Red fluorescence – cell-based, HEK293-NOX4, tetracycline-induced, NOX inhibitor project, primary screen (AID 1160). The conditions noted are these: HEK293-NOX4, Amplex Red H2O2 fluorescence, 45 min; higher = more signal, called active from +8 up or from −8 down.
Test [10] has as its target NADPH oxidase 5 (Homo sapiens) (UniProt Q96PH1). In words: compounds shifting NOX5 Amplex Red fluorescence – cell-based, HEK293-NOX5, NOX inhibitor project, primary screen (AID 1161). The following applies: HEK293-NOX5, ionomycin, 45 min, higher = more signal.
Test [11] is described as follows: compound effects on lung adenocarcinoma cell viability – A549, calcein-AM fluorescence, 48 h, basal, profiling panel (AID 1162). Also: test concentration not given here. The following applies: higher = more signal.
Test [12] in a line: compound effects on differentiated 3T3-L1 adipocyte viability – cell-based, 3T3-L1 adipocytes, calcein-AM fluorescence, 48 h, basal, profiling panel (AID 1163). Also: test concentration not given here. The following applies: 3T3-L1 adipocytes viability, higher = more signal.
Test [13] is described as follows: compound effects on hepatocellular carcinoma cell viability – HepG2, calcein-AM fluorescence, 48 h, basal, profiling panel (AID 1164). Also: test concentration not given here. The conditions noted are these: higher = more signal.
A short description of test [14]: compound effects on multiple myeloma cell viability – MM1S, calcein-AM fluorescence, 48 h, basal, profiling panel (AID 1165). Also: test concentration not given here. The conditions noted are these: higher = more signal.
Test [15] in a line: calcein-AM signal in unstimulated myeloma cells – cell-based, calcein-AM fluorescence, 48 h, PK04 Diversity Set, profiling panel (AID 1166).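 Also: cells grown under basal conditions without added stimulus; test concentration not given here.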 The following applies: RPMI8226 myeloma viability, higher = more signal.
Test [16] is described as follows: JC-1 mitochondrial signal, unstimulated HepG2 cells – cell-based, JC-1 fluorescence, 24 h, 100 nL compound, profiling panel (AID 1167). Also: test concentration not given here. The following applies: HepG2 mitochondrial potential, higher = more signal.
Test [17] is described as follows: JC-1 mitochondrial signal, unstimulated adipocytes – cell-based, JC-1 fluorescence, 3T3-L1 adipocytes, 24 h, 100 nL compound, profiling panel (AID 1168). Also: test concentration not given here. The following applies: JC-1 mitochondrial fluorescence, higher = more signal, called active from +8 up or from −8 down.
Test [18] in a line: JC-1 mitochondrial signal, unstimulated myeloma cells – cell-based, JC-1 fluorescence, RPMI8226, 24 h, 100 nL compound, profiling panel (AID 1169). Also: test concentration not given here. The following applies: JC-1 mitochondrial potential fluorescence, higher = more signal.
The nature of test [19]: JC-1 mitochondrial signal, unstimulated MM1S myeloma – cell-based, JC-1 fluorescence, 24 h, 100 nL compound, profiling panel (AID 1170). Also: test concentration not given here. The following applies: MM1S mitochondrial potential, higher = more signal.
Test [20] can be described thus: resazurin metabolic signal in A549 cells – cell-based, resazurin fluorescence, 24 h, PK04 Diversity Set, profiling panel (AID 1171). Also: test concentration not given here. The conditions noted are these: A549 viability, higher = more signal, called active from +8 up or from −8 down. (In general: The colour change of resazurin is a common sign of viable cells or microbes.)

Chain of NADPH oxidase 5 (Homo sapiens) (Q96PH1 whole entry, looked up): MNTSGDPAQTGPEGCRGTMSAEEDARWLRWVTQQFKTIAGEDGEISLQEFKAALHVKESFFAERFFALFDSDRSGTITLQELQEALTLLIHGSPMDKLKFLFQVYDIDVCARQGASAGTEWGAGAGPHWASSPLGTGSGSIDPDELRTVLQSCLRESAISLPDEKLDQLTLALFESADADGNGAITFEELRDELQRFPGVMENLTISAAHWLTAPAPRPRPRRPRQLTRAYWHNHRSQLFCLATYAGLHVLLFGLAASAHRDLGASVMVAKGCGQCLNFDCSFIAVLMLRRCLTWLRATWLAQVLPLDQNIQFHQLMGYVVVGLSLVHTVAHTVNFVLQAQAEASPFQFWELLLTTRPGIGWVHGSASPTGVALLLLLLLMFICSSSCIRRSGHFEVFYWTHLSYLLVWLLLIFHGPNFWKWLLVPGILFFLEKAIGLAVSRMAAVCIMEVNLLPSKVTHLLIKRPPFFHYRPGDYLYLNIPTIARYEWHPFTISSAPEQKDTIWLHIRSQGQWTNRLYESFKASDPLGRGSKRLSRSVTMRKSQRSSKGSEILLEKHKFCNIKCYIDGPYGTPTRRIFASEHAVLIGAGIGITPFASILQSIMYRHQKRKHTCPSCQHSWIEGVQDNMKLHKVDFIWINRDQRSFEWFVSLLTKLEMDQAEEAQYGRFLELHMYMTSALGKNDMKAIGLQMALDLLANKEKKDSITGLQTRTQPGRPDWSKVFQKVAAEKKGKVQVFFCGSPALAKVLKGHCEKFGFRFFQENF
Chain of NADPH oxidase 4 (Homo sapiens) (Q9NPH5 whole entry, looked up): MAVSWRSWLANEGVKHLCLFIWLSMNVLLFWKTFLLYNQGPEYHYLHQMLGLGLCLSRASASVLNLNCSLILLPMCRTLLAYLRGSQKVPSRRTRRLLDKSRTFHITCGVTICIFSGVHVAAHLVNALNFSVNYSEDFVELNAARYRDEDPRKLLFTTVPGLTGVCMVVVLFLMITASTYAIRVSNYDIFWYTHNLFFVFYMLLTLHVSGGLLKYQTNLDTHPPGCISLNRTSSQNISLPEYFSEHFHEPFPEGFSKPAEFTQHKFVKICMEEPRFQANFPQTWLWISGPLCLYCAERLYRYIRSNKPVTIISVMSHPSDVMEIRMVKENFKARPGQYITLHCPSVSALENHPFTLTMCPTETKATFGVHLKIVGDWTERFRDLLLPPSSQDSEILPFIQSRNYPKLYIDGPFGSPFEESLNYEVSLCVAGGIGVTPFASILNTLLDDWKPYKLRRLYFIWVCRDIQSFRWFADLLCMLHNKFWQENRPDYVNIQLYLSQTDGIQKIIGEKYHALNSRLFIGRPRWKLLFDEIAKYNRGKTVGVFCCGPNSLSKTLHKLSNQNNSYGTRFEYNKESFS
Chain of NADPH oxidase 2 (Homo sapiens) (P04839 whole entry, looked up): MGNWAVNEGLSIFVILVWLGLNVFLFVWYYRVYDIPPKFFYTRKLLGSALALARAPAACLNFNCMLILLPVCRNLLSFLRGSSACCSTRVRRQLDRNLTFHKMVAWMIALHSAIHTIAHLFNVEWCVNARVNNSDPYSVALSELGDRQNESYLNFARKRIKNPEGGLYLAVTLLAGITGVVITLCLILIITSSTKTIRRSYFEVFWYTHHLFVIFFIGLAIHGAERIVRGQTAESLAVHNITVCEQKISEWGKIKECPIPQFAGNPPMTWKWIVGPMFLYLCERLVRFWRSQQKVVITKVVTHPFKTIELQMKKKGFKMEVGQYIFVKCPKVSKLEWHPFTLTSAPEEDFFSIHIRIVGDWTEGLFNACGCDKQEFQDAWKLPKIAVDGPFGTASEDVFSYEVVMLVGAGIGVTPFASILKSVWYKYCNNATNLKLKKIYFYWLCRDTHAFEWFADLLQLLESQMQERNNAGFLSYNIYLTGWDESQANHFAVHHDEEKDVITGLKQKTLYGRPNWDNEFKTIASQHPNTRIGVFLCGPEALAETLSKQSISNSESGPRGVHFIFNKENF

For the molecule `CC(CCN1CCc2nc(-c3ccccc3)c(-c3ccccc3)cc2C1)=NO[C@@H](C)c1cn([C@H](CO)Cc2ccccc2)nn1`, the z-score in test [1] was -1.44 (inactive); in test [3], -0.278 (inactive); in test [4], -1.89 (inactive); in [5], 0.0934 (inactive); in test [6] it was -2.16 (inactive); in [7], 1.52. The z-score is -7.26 (inactive) in [8]; -1.51 (inactive) in test [9]; -4.19 in test [10]; 2.69 in test [11]; 0.343 in test [12]; 1.4 in test [13]. In addition, the z-score was -0.352 in [14]; -0.0077 in test [15]; 1.87 in test [16]; -0.353 (inactive) in [17]; 0.555 in [18]; 0.41 in test [19]. In addition, the z-score in test [20] is -0.81 (inactive). In test [2], this molecule returned a composite z-score of -0.103.

Consider `COCCOC(=O)N1C(=O)[C@@]2(c3cc(C#CC4(O)CCCCCC4)ccc31)[C@H](C(=O)N1CCN(c3ncccn3)CC1)[C@H]1C(=O)O[C@H](c3ccccc3)[C@H](c3ccccc3)N1[C@@H]2c1ccc(OCCO)cc1`, for which the z-score in test [1] is 1.74 (inactive); in test [3], 11.7 (active); in test [4], 2.25 (inactive); in test [5] it was 1.35 (inactive); in test [6], 1.19 (inactive); in [7] it was 0.372. For the same molecule, the z-score in test [8] was 1.69 (inactive); in test [9], -0.754 (inactive); in test [10], 1.24; in test [11], 0.514; in [12] it was 1.48; in test [13], -0.118. Besides, the z-score in [14] is 0.0759; in test [15] it was -1.9; in test [16], -0.866; in test [17] it was -0.224 (inactive); in [18] it was -0.479; in test [19] it was -0.653. Also, the z-score in test [20] is -0.49 (inactive). The same molecule returned a composite z-score in test [2] of 0.485.

In the case of `CC(C)C[C@@H]1NC(=O)[C@H]2C[C@@H](C(=O)O)[C@@H](c3ccc(O)cc3)N2C1=O`, the z-score in test [1] is 0.498 (inactive); in test [3], 5.88 (inactive); in test [4], 1.66 (inactive); in [5], -1.66 (inactive); in [6], 0.448 (inactive); in test [7] it was -0.239. For the same molecule, the z-score is -1.72 (inactive) in [8]; -2.25 (inactive) in [9]; -0.356 in test [10]; 0.48 in test [11]; 0.0559 in [12]; 0.111 in test [13]. Also, the z-score in [14] was -2.7; in test [15], 0.25; in test [16], 1.27; in test [17] it was -0.0304 (inactive); in test [18] it was 0.433; in test [19], -0.0341. Also, in [20], the z-score was -0.0496 (inactive). The composite z-score in test [2] stood at 0.0455.

For the molecule `O=C1[C@H]2[C@H]3[C@H](O)[C@H](O)CC(=NOCc4ccccc4)[C@@H]3CC[C@H]2C(=O)N1C1CCCCC1`, the z-score in [1] is -0.501 (inactive); in test [3] it was 2.79 (inactive); in [4] it was 0.322 (inactive); in [5], 0.28 (inactive); in [6], 0.352 (inactive); in test [7] it was -0.206. Also, the z-score in test [8] is 1.56 (inactive); in test [9], 0.568 (inactive); in [10], -0.818; in test [11], -0.128; in test [12] it was -1.08; in test [13] it was -0.622. In addition, the z-score is -0.615 in test [14]; 0.0958 in [15]; -1.19 in test [16]; -0.652 (inactive) in test [17]; 0.886 in test [18]; -0.101 in [19]. Also, the z-score in test [20] is 0.36 (inactive). In addition, in [2], the composite z-score is 0.056.
